Tb PYK inh – blocks Trypanosoma brucei pyruvate kinase. Q57TT1. TbPYK enzyme, Kinase-Glo Plus ATP luminescence, 45 min. Potency, µM (top dose mostly 76.8 µM), hits mostly inhibitors. 0.12% of 410,000 active; note: nearly all actives have a fitted effect of over 50% in size
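Luminescence from Kinase-Glo Plus, added after a 45-minute room-temperature reaction, served as the end-point read-out. The enzyme and substrate were preincubated with compound before ADP (130 uM final) initiated turnover. Concentration-effect curves came from normalized qHTS data.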
Shiga toxin inh – blocks Shiga toxin action in Vero cells; Vero cells, Shiga toxin protein synthesis inhibition reporter; inhibition, % at 38.7 µM; 9.2% of 290,000 active; in the data active = inhibition mostly above about 28%, no sharp cut-off; inactive = mostly below about 43%
CHX counter – counter-screen for Shiga toxin inhibitors: cycloheximide protein synthesis inhibition | cell reporter, cycloheximide protein synthesis inhibition counterscreen | max response, % | 12% of 300,000 active | AID 2314; in the data active = max response mostly above about 13%, no sharp cut-off; inactive = mostly below about 14%; note: read at 38.3 µM for the half of the compounds with a filed dose
LmPK inhibitor – inhibitors of Leishmania mexicana pyruvate kinase; purified LmPK, Kinase-Glo ATP luminescence, 1 h; Q27686; 0.37% of 290,000 active; Potency, µM (titrated, usually from 57.5 µM), actives largely listed as inhibitors
Target sequence (Q27686 whole entry, looked up): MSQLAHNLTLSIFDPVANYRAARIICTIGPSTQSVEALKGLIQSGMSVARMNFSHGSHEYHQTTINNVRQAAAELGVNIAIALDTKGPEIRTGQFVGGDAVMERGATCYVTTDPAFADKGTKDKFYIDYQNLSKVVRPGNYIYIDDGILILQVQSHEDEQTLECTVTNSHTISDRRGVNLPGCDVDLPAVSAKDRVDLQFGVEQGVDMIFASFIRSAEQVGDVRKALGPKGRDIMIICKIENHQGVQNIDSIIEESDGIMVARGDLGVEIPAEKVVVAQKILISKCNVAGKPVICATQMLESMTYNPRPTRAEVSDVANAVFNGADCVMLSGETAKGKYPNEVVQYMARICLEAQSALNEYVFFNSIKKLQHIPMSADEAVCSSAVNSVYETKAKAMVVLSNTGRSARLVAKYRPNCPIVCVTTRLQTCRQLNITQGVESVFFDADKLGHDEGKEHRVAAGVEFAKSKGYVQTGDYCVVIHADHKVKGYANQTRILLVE
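Kinase-Glo luminescence read after 1 h RT reaction of 0.1 nM LmPK with 0.5 mM PEP and 0.1 mM ADP. Activity scaled between uninhibited and enzyme-free controls.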
FBPA Giardia inh – Giardia lamblia aldolase inhibition. A8B2U2. purified Giardia FBPA. Potency, µM (top dose mostly 59.6 µM), actives largely listed as inhibitors. 0.71% of 290,000 active; note: nearly all actives have a fitted effect of over 55% in size
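40 nM FBPA preincubated 10 min at RT with compound (up to 57.5 uM final), then substrate plus GAPDH/TPI/NAD/arsenate coupling and diaphorase/resazurin added. Fluorescence read after 20 min at RT, 525/598 nm.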
Sm TGR block – S. mansoni TGR enzyme inhibition | purified TGR, DTNB reduction, TNB absorbance 405 nm | Potency, µM (titrated, usually from 114 µM), usual class: inhibitors | 3% of 360,000 active; note: nearly all actives have a fitted effect of over 60% in size
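First, TGR (20 nM dispensed) and NADPH were mixed with compound. Second, a 15 min room-temperature incubation followed. Third, further NADPH and then DTNB were added to start the reaction. Finally, TNB absorbance was monitored kinetically.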
Hits are given with their value; . = inactive; ? = inconclusive; / = no result given; [ ] = remark or other dose. The sample as a whole holds a higher share of hits than the screen did. Unless noted, calls come from the whole dose curve; as a rule, active = well fitted curve in the direction sought with a large enough effect; inconclusive = small, poorly fitted or top-dose-only effect, or another doubt; inactive = no such curve, though single readings can be large; an effect the other way counts as inactive or inconclusive.

SMILES | Tb PYK inh | Shiga toxin inh | CHX counter | LmPK inhibitor | FBPA Giardia inh | Sm TGR block
Cc1ccc(OCC(=O)NCC(=O)Nc2ccc(F)cc2)c([N+](=O)[O-])n1 | . | . | . | . | . | .
Cc1ccc(C)c(NC(=O)COC(=O)c2ccc(S(=O)(=O)N3CCCC3)cc2)c1 | . | / | / | / | / | /
O=C(NP(=O)(N1CCCC1)N1CCCC1)C1=C(N2CCOCC2)/C(=C/c2cccc([N+](=O)[O-])c2)CC1 | . | . | . | . | . | 18µM
Brc1ccc(-c2nc3ccccc3s2)s1 | . | 96.2 | 47.8 | 28.2µM | . | .
CC(C)C(=O)Nc1ccc(-c2nnc(-c3ccccc3)o2)cc1 | . | 119 | 72 | . | . | .
COc1ccc(C2/C(=C(/O)c3cnn(-c4ccccc4)c3C)C(=O)C(=O)N2CCN(C)C)cc1OC (stereo not drawn) | . | / | / | / | / | /
Cc1ccc(-n2c(=O)c3oc4ccccc4c3n(CC(=O)Nc3ccccc3)c2=O)cc1C | . | / | / | / | / | .
COc1ccccc1-c1c(C(F)(F)F)oc2cc(OC(=O)c3ccccc3[N+](=O)[O-])ccc2c1=O | . | . | . | . | . | .
Cc1ccc(OCC(=O)N/N=C\c2cccn2C)c([N+](=O)[O-])c1 | . | 42.0 | 31.7 | . | . | .
COc1cccc2sc(NNC(=O)COc3ccccc3)nc12 | . | . | . | . | . | .
CCCCCCC1(C)NC(=S)N(c2ccccc2)N1 (stereo not drawn) | . | . | . | .[11.5 µM] | . | .
COc1ccc2nc(N3C(=O)C(O)=C(C(=O)c4ccco4)C3c3ccccc3OC)sc2c1 (stereo not drawn) | . | . | . | . | / | .
CCCCn1c(N)c(N(CCOC)C(=O)c2ccc(N3CCCC3)c([N+](=O)[O-])c2)c(=O)[nH]c1=O | . | / | / | / | / | .
COc1ccc(-c2cc(C(=O)N(C)Cc3ccc(F)cc3)c3ccccc3n2)cc1OC | . | / | / | / | / | /
COCc1cc(/C=N\NC(=O)COc2ccccc2)ccc1OC | . | . | . | . | . | .
COc1ccc(NC(C)C(=O)Nc2ccc(C(C)(C)C)cc2)cc1Cl (stereo not drawn) | . | . | 20.4 | . | . | .
CCc1ccc(C(=O)Nn2cnc3ccccc3c2=O)cc1 | . | 109.0 | 53.6 | . | . | .
Cc1noc(C)c1C(=O)N1CCC1(C)C(=O)NS(=O)(=O)Cc1cccc(Cl)c1 (stereo not drawn) | . | / | / | / | / | /
CSc1ccccc1NC(=O)Nc1cccc(Cl)c1Cl | . | . | 10.1 | . | . | .
CS(=O)(=O)c1ccc2nc(NC(=O)c3cc([N+](=O)[O-])cc([N+](=O)[O-])c3)sc2c1 | . | / | . | . | . | .
CCCCn1c(C)cc2c(c1=O)C1O[C@](c3ccsc3)(Cc3ccccc31)O2 | / | . | . | .[11.5 µM] | .[12.9 µM] | .[22.9 µM]
CNc1ccc(Br)cc(C(=O)/C=C/c2cc(OC)ccc2OC)c1=O | . | . | . | . | ? | 3.2µM
COc1ccc(CCNC(=O)c2cc(C)oc2C)cc1 | . | . | . | . | / | .
Cc1ccc(CNC(=O)c2sc3nc4n(c(=O)c3c2C)CCCC4)cc1 | . | / | / | / | / | 56.2µM
CCn1c(C)nc2cc(C(=O)OCCC(F)(F)F)ccc21 | . | 86 | 29 | . | . | .
SMILES | Tb PYK inh | Shiga toxin inh | CHX counter | LmPK inhibitor | FBPA Giardia inh | Sm TGR block
COC(=O)N/N=C(\C)c1cccs1 | . | . | 11 | . | . | .
O=C(COc1ccccc1)NC1CC(=O)N(c2ccc3c(c2)OCCO3)C1 (stereo not drawn) | . | / | / | / | / | .
O=C(CN1CCCCC1)c1ccccc1Cl | . | . | . | . | . | .
Cc1ccc2[nH]c3c(c2c1)CCN(C)C3 | . | . | . | . | . | .
CC(=O)Nc1ccc(C(=O)CSc2ncn(-c3ccccc3)n2)cc1 | . | . | 23 | . | . | .
O=C(CCNS(=O)(=O)c1ccc2c(c1)CCN2C(=O)C1CC1)N1CCN(c2ccc(F)cc2)CC1 | . | / | / | / | / | .
Cc1sc(NC(=O)c2ccco2)c(C(c2cccnc2)N2CCN(c3ccc(F)cc3)CC2)c1C (stereo not drawn) | . | . | . | . | . | 22µM
C/C(=N\Nc1cccc(C(=O)O)c1)c1ccc(Cl)s1 | . | 121 | 68 | . | . | .
O=C(Nc1cccc(-c2nc3ncccc3o2)c1)c1sc2cc(Cl)ccc2c1Cl | . | 44 | . | . | . | ?
Cc1cccc(-n2c(=O)c3c(c4cc(C)ccc4n3C)n(CC(=O)NCC3CCCO3)c2=O)c1 (stereo not drawn) | . | / | / | / | / | .
O=C(C1CC(c2ccccc2O)=NO1)N1CCCC1 (stereo not drawn) | . | 78 | 38 | . | . | .
Cc1cc(/C=C(\C#N)C(=O)Nc2ccccc2)c(C)n1-c1cccnc1 | . | 62.4 | 33.2 | . | . | .
CCCNC(=O)c1n[nH]c(=O)c2ccccc12 | . | . | . | . | . | .
Cc1ccc(C(=O)Oc2oc(-c3ccco3)nc2C=Nc2ccc(Cl)cc2)cc1 | . | 98.6 | 35.8 | . | . | 2.24µM
COc1cccc(C2Oc3ccccc3C3CC(c4cccs4)=NN32)c1 (stereo not drawn) | . | 79 | 51 | . | . | ?
CCCn1c(CC)nc([N+](=O)[O-])c1Sc1ccc(F)cc1 | . | . | . | . | . | 44.7µM
CCN(CC)CC(=O)Nc1sc(C)cc1C(=O)c1ccccc1 | . | . | . | . | . | .
O=C(NCc1ccc(Cl)cc1)C(=O)Nc1ccc(Br)cc1 | . | / | / | / | / | .
Nn1c(SC/C=C/c2ccccc2)nnc1-c1ccncc1 | . | . | . | . | . | ?
COc1ccc(/C=C/C(=O)Nc2cc(-c3nc4ccccc4o3)ccc2OC)cc1 | . | / | / | / | / | .
CCCCNc1nc(C#N)nc(Nc2ccccc2)n1 | / | / | / | / | . | /
O=S(=O)(Nc1cccc(-c2nc3cccnc3s2)c1)c1cccs1 | . | 50.1 | 18.2 | . | . | .
COc1ccc(S(=O)(=O)NCC(c2ccc(F)cc2)N2CCN(C)CC2)cc1 (stereo not drawn) | . | / | / | / | / | .
COc1ccc(C(=O)NC(=S)NC(C)(C)C)cc1Br | . | 71 | 21 | . | . | .
CCCS(=O)(=O)c1c(S(=O)(=O)CCC)c2c(N)cccn2c1C(=O)OC | . | . | . | . | ? | /
SMILES | Tb PYK inh | Shiga toxin inh | CHX counter | LmPK inhibitor | FBPA Giardia inh | Sm TGR block
CCOc1ccccc1NC(=O)Cn1c(=O)n(Cc2ccc(C(=O)NCCCOC)cc2)c(=O)c2ccccc21 | . | / | / | / | / | .
CCOc1ccc2nc(N3CCCC(C(=O)N4CCN(CC)CC4)C3)sc2c1 (stereo not drawn) | . | . | 25 | . | ? | .
Cc1ccc(NC(=O)c2ccc(NC(=O)c3ccccc3)cc2)cc1C | . | 56.0 | 45.8 | . | / | .
CN(Cc1ccccc1)C(=O)c1cc(-c2ccc(Br)cc2)on1 | . | 68.9 | 20.7 | . | . | .
O=C(Nc1ccccc1)N1CCC(c2ccccc2)C1 (stereo not drawn) | . | 83 | 39 | . | . | .
O=C(Cn1ncc2c3ccccc3n(Cc3ccccc3F)c2c1=O)NCc1ccccc1Cl | . | / | / | / | / | .
CCCS(=O)(=O)Nc1cccc(-c2nc3cccnc3s2)c1 | . | 57.1 | 28.0 | . | . | .
C[C@H](NC(=O)C1CCN(S(=O)(=O)c2ccccc2)CC1)C(=O)NCc1ccco1 | . | . | . | . | / | .
CC1CCN(C(=O)C2CC(c3ccc(F)cc3)=NO2)CC1 (stereo not drawn) | . | 98 | 36 | . | . | .
